From PubChem
Rows were chosen to be rich in hits. Some 1.3% of all compounds tested hit in one or more screens of this group.
DNA FID counter = displaces DNA intercalator in HCV helicase counter-screen | DNA fluorescent intercalator displacement, fluorescence | inhibition, % at 7.9 µM | hit rate 0.17% among 290,000; in the data active means inhibition above about 37%;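 further: 0% = vehicle and 100% = reference compound; higher means more ethidium bromide displaced from hairpin DNA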
RAD54 inh = RAD54 (human) branch migration inhibition. Q92698. RAD54 Holliday junction branch migration, FAM/BHQ fluorescence. inhibition, % at 10.4 µM. hit rate 0.14% among 360,000. AID 602329;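 active means mean normalized replicate activity at least 40 and at least half of replicates scoring 40 or more; inconclusive means only one of the two criteria met; inactive means mean below 40 and under half of replicates reaching 40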;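 further: 0% = median of neutral control wells and 100% = median of positive control wells; inhibitors cause a drop in the FAM fluorescence signal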
RAD52 anneal inh = RAD52 (human) annealing inhibition; P43351; recombinant RAD52 DNA annealing, FRET fluorescence; inhibition, % at 18.7 µM; hit rate 0.46% among 360,000;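 active means every replicate showing at least 50% inhibition; inconclusive means mean inhibition at least 50% but not in every replicate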
UBC13 polyUb = human UBC13 polyubiquitination inhibition; P61088; UBC13 polyubiquitin chain formation, TR-FRET; hit rate 0.47% among 330,000; inhibition, % at 20 µM; in the data active means inhibition above about 45%, passing the limit was not always enough; inconclusive means no clear call, values can overlap the other calls
Target sequence (P61088 whole entry, looked up): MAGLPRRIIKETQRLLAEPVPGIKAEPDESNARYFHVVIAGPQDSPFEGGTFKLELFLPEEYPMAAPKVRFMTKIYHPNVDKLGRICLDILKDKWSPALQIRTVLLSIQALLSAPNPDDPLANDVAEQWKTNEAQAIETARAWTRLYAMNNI
MIN6 prolif = MIN6 beta-cell proliferation induction; hit rate 0.29% among 330,000; AID 2380; MIN6 cells proliferation, ATPlite luminescence, 48 h; cells starved in 0.2% serum; 100% = growth in 10% serum; proliferation, % at 10 µM;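 active means compounds whose signal lies at least 3.5 SD above the mean of all wells on their plate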;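 further: 0% = DMSO-treated cells in low-serum medium and 100% = 10% serum control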
PREPL inh = inhibits the human prolyl oligopeptidase-like enzyme | Q4J6C6 | inhibition, % at 5.96 µM | recombinant PREPL, fluorescence polarization activity-based probe | hit rate 0.68% among 320,000 | AID 2751; in the data active means inhibition above about 43%;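 further: 0% = enzyme with DMSO and 100% = wells lacking enzyme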
Casp3 counter = inhibits human caspase-3 in UBC13 counter-screen; shares compounds with UBC13 polyUb; Recombinant caspase-3, Caspase-Glo 3/7 luminescence, 60 min; inhibition, % at 20 µM; hit rate 4% among 1,400; AID 488856;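 active means mean inhibition across replicates above about 26%, limit read from the data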;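 further: plate controls were DMSO with caspase-3 for no effect and DMSO wells lacking enzyme for full effect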
Target sequence (P42574 whole entry, looked up): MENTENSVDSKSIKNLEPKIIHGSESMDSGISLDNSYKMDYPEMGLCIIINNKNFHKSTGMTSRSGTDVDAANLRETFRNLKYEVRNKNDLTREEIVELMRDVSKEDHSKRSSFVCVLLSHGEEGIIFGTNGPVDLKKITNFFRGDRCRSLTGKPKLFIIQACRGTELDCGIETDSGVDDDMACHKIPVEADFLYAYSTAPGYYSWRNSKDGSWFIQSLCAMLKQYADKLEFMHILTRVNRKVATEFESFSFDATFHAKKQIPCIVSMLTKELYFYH
UBC13 conf = confirmation of human UBC13 polyubiquitin inhibitors; AID 488859; hit rate 68% among 1,400; UBC13 polyubiquitination, TR-FRET, biochemical; shares compounds with UBC13 polyUb; inhibition, % at 10 µM; in the data active means inhibition above about 45%; inconclusive means no clear call, values can overlap the other calls
Numbers without * were called inactive.

For O=C(Nc1cc(F)ccc1F)N1[C@@H]2CNC[C@H]1C2c1ccc(-c2ccncc2)cc1 (stereo not given in full) the results were RAD52 anneal inh 5.
Screening CCCNC(=O)[C@H]1[C@H](CO)[C@H]2Cn3c(ccc(-c4ccc(F)cc4)c3=O)[C@H]2N1CCC returned RAD54 inh 0 and RAD52 anneal inh 3.
Screening COc1ccc(CN(C)C[C@H]2OCCCC[C@H](C)Oc3ccc(NS(=O)(=O)c4ccccc4)cc3C(=O)N([C@@H](C)CO)C[C@H]2C)cc1 returned RAD54 inh 3 and RAD52 anneal inh -2.
`C=CCNC(=S)Nc1sc2c(c1C(=O)OCC)CCN(C(=O)OCC)C2` gave DNA FID counter -15, RAD54 inh -2, UBC13 polyUb 50*, MIN6 prolif -1, PREPL inh 5, Casp3 counter 3 and UBC13 conf inconclusive.
For COc1cccc(NC(=O)N2[C@H](CO)[C@H](c3ccccc3)[C@@H]2CNC(C)C)c1 the results were RAD54 inh 1 and RAD52 anneal inh -122.
`C/C(=N\NC(=O)CSCc1ccc([N+](=O)[O-])cc1)c1ccccc1O` gave DNA FID counter 0, RAD54 inh -10, UBC13 polyUb 84*, MIN6 prolif 0, PREPL inh -2, Casp3 counter -1 and UBC13 conf 95*.
Screening Cc1ccc(CNc2ccc3c(c2)ncn3C)cc1 returned DNA FID counter 14, RAD54 inh 9, UBC13 polyUb -6, MIN6 prolif -3 and PREPL inh 10.
`Cc1c(CCOC(=O)C23CC4(C)CC(C)(CC(C)(C4)C2)C3)sc[n+]1CC(=O)c1ccccc1` gave DNA FID counter -1, RAD52 anneal inh 27, UBC13 polyUb 70*, MIN6 prolif -6, PREPL inh 25, Casp3 counter -4 and UBC13 conf 88*.
For O=C(NNC(=O)C1CCN(S(=O)(=O)c2ccc(Cl)cc2)CC1)c1ccc(S(=O)(=O)N2CCCCC2)cc1 the results were DNA FID counter -13, RAD52 anneal inh 0, UBC13 polyUb 56*, MIN6 prolif -3, PREPL inh -3, Casp3 counter 7 and UBC13 conf 52*.
Cc1nc(N)sc1C(=O)OCC(C)C was read as DNA FID counter -8, RAD54 inh 3, RAD52 anneal inh -10, UBC13 polyUb 56*, MIN6 prolif -3, PREPL inh -1, Casp3 counter -5 and UBC13 conf 42.
For Oc1[nH]c2ccccc2c1N=NC(=S)NCC1CCCO1 (stereo not given) the results were DNA FID counter -6, RAD52 anneal inh -4, UBC13 polyUb 98*, MIN6 prolif 0, PREPL inh -3, Casp3 counter 2 and UBC13 conf 102*.
`NC(=S)N=Nc1c(O)n(Cc2ccc(F)cc2)c2ccccc12` gave DNA FID counter 8, UBC13 polyUb 73*, MIN6 prolif -6, PREPL inh -2, Casp3 counter -1 and UBC13 conf 75*.
CCN(C(=O)COC(=O)c1cc(-c2ccccc2)nc2c1c(C)nn2-c1ccccc1)C1CCS(=O)(=O)C1 (stereo not given) was read as DNA FID counter 5, RAD52 anneal inh -20, UBC13 polyUb 52*, MIN6 prolif -2, PREPL inh -4, Casp3 counter -3 and UBC13 conf inconclusive.
For C/C(=N\NC(=O)Cc1ccc(Cl)cc1)c1ccccc1O the results were DNA FID counter -8, RAD54 inh -4, RAD52 anneal inh -45, UBC13 polyUb 8, MIN6 prolif -4 and PREPL inh 5.
Screening OCCN1CCN(CC/C=C2/c3ccccc3Sc3ccc(Cl)cc32)CC1 returned RAD54 inh 12, RAD52 anneal inh 40, UBC13 polyUb 74*, MIN6 prolif -8, PREPL inh -7, Casp3 counter 4 and UBC13 conf 60*.
C/C(Cl)=C\Cn1c(O)c(N=NC(N)=S)c2cc(Br)ccc21 was read as DNA FID counter 5, RAD54 inh -18, RAD52 anneal inh -10, UBC13 polyUb -7, MIN6 prolif -6 and PREPL inh 20.
Screening COc1ccc(N(C(=O)c2snc(C(N)=O)c2N)C(C(=O)NC2CCCC2)c2cccs2)cc1OC (stereo not given) returned DNA FID counter -44, RAD52 anneal inh -1, UBC13 polyUb 64*, MIN6 prolif -1, PREPL inh -1, Casp3 counter 1 and UBC13 conf 35.
`CC(C)C[C@H](N)c1cn([C@@H](Cc2cc3ccccc3[nH]2)C(=O)N2CCNCC2)nn1` gave DNA FID counter 21, RAD54 inh 11, UBC13 polyUb 72*, MIN6 prolif -1, PREPL inh 26, Casp3 counter 7 and UBC13 conf 77*.
For C[C@]12CCC(=O)C=C1C=C[C@@H]1[C@@H]2CC[C@@]2(C)[C@H]1CC[C@@]21CCC(=O)O1 the results were DNA FID counter -38, RAD54 inh 11, RAD52 anneal inh 1, UBC13 polyUb 76*, MIN6 prolif -2, Casp3 counter -1 and UBC13 conf 8.
Screening COc1ccc2sc(N(CCCN(C)C)C(=O)c3ccc(S(=O)(=O)N4CCc5ccccc5C4)cc3)nc2c1 returned RAD54 inh 7, RAD52 anneal inh 3, UBC13 polyUb 75*, MIN6 prolif -7, PREPL inh -12, Casp3 counter 0 and UBC13 conf 110*.
For O=C(CSc1ccccc1F)NCCCN1CCCC1=O the results were RAD54 inh -6, RAD52 anneal inh -5, UBC13 polyUb 1, MIN6 prolif -3 and PREPL inh 16.
O=C1CN(S(=O)(=O)Cc2ccccc2)C[C@H]2[C@@H](c3ccc(C#Cc4ccccc4)cc3)[C@@H](CO)N12 was read as RAD52 anneal inh -18.
Screening CC(=O)c1ccccc1OCC(O)CN1CCN(c2ccccn2)CC1 (stereo not given) returned DNA FID counter 15, RAD54 inh -10, RAD52 anneal inh -6, UBC13 polyUb -4, MIN6 prolif -4 and PREPL inh 11.
